Among all 200,000 compounds or so, about 110 (0.055%) were called active. Many of the other results were omitted from the sample, so actives are more common in it than they were. A number with no mark means an inactive call. Rule as the data show it: active = inhibition above about 50%; inactive = the rest.
biological target: Serine/threonine-protein kinase D1 (Homo sapiens) (UniProt Q15139); assay: inhibitors of human PKD1 kinase, biochemical, fluorescence polarization (AID 797); conditions: PKD1 kinase fluorescence polarization assay; active compounds read high; concentration not given here
Sequence (Q15139 whole entry, looked up): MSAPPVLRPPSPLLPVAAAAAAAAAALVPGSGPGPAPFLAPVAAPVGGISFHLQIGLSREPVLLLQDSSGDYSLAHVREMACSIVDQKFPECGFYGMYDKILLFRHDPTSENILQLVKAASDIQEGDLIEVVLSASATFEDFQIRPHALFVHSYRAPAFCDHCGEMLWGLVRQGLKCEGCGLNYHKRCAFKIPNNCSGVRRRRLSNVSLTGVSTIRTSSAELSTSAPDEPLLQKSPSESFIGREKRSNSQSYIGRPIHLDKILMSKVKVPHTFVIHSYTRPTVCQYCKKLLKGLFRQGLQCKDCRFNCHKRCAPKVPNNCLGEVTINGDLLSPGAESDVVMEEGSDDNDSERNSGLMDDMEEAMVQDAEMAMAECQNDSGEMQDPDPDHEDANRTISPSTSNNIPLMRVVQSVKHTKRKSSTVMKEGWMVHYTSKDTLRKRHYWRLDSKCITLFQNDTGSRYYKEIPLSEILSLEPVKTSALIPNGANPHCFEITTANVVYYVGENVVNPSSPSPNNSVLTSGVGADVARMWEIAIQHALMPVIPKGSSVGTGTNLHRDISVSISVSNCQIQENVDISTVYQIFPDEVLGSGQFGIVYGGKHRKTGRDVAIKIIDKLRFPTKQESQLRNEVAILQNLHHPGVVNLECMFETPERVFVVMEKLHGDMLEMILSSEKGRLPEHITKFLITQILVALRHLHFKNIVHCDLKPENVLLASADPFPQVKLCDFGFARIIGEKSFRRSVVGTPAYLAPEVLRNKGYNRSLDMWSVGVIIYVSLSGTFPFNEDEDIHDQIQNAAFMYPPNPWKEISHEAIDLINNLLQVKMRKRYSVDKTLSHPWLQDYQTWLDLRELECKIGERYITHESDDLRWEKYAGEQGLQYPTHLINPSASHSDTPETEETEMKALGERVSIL

Question: Which inhibition does the source give for Cc1ccc(O)c(-c2cc(C(=O)NCc3ccccc3)[nH]n2)c1 here?
Answer: The inhibition was -6.87%.

Question: With Cc1ccc(NC(=O)CN2CCC(C(N)=O)CC2)cc1[N+](=O)[O-] as the compound, how does the inhibition read?
Answer: Its inhibition is 5.71%.

Question: How did the inhibition turn out when CNC(=O)COC(=O)c1cc(-c2ccc(OC)cc2)nc2ccccc12 was run?
Answer: The inhibition was -3.14%.

Question: How did the inhibition turn out when C#CCOCCOCCOCCNc1nc(N2CCN(C(=O)[C@H](CCCCN)n3cc([C@@H](N)C(C)CC)nn3)CC2)nc(N2CCN(C(=O)[C@H](Cc3ccc(O)cc3)n3cc([C@@H](N)C(C)CC)nn3)CC2)n1 (some centres undefined) was run?
Answer: Its inhibition is -0.05%.

Question: CCOC(=O)c1cnc(SCC(=O)Nc2ccccc2C(=O)OC)nc1N was tested. Which inhibition did it give?
Answer: Its inhibition is -2.4%.

Question: Which inhibition does the source give for Cc1ccc(-n2cc(CN(C)Cc3nccn3C)c(-c3cccc(C)c3)n2)cc1 here?
Answer: The inhibition was -5.32%.

Question: CCC(C)NC(=O)/C=C/c1ccc(S(=O)(=O)NCc2ccco2)cc1 (centres undefined) was tested. Which inhibition did it give?
Answer: Its inhibition is 7.02%.

Question: For CCO[C@H]1OC(C(=O)O)=C[C@@H](C2CCCCC2)[C@@H]1CCCO, which inhibition is on record?
Answer: The inhibition was 1.68%.

Question: How did the inhibition turn out when O=C(N1CCCC1)C12CC3CC(C1)CC(C(=O)N1CCCC1)(C3)C2 was run?
Answer: Its inhibition is -14.2%.

Question: For CCn1c2ccccc2c2cc(NC(=O)COC(=O)c3ccccc3Br)ccc21, which inhibition is on record?
Answer: Its inhibition is -14.8%.

Question: Which inhibition does the source give for COc1ccc2ccccc2c1CNc1nnnn1C here?
Answer: The inhibition was -8.73%.

Question: S=C1NC(c2ccccc2)=NCN1c1ccc(Br)cc1 was tested. Which inhibition did it give?
Answer: The inhibition was 0.72%.

Question: Cc1onc(C(=O)NN)c1C(=O)N1CCN(C(c2ccccc2)c2ccccc2)CC1 was tested. Which inhibition did it give?
Answer: Its inhibition is 6.23%.

Question: With CCCCN(CC(=O)NC(C)(C)C)C(=O)C(=O)Nc1ccc2c(c1)OCCO2 as the compound, how does the inhibition read?
Answer: Its inhibition is 1.16%.

Question: Which inhibition does the source give for Cc1ccc2c(=O)oc(N(C)C)nc2c1 here?
Answer: The inhibition was 1.27%.

Question: CC(C)(C)NC(=O)NC(=O)CN1CCC(Cc2ccccc2)CC1 was tested. Which inhibition did it give?
Answer: The inhibition was -4.14%.

Question: Which inhibition does the source give for CCOC(=O)C(CC)/C(C)=N\NC(=O)c1cccc(C)c1 (centres undefined) here?
Answer: The inhibition was -4.87%.

Question: O=C(O)c1cccc(N2C(=O)Nc3ccccc3N2O)c1 was tested. Which inhibition did it give?
Answer: Its inhibition is 7.76%.

Question: Which inhibition does the source give for O=C(CN1CCN(c2ccc(O)cc2)CC1)Nc1cc(S(=O)(=O)N2CCOCC2)ccc1Cl here?
Answer: The inhibition was 1.7%.

Question: How did the inhibition turn out when CCc1nnc(NC(=O)CSc2nc(SC)ns2)s1 was run?
Answer: Its inhibition is 1.32%.

Question: Nc1cccc(-c2cc(-c3ccccc3)nc(-c3cccc(N)c3)n2)c1 was tested. Which inhibition did it give?
Answer: Its inhibition is -18.9%.

Question: With COc1ccc(NC(=O)c2sc(N3CCOCC3)nc2-c2ccccc2)c(OC)c1 as the compound, how does the inhibition read?
Answer: Its inhibition is -1.24%.

Question: How did the inhibition turn out when CCn1nc(C)c(/C=N/NC(=O)Cc2ccc(Cl)cc2)c1C was run?
Answer: The inhibition was 3.28%.

Question: For COc1ccc(NC(=O)CC2C(=O)OCC3CCCCN32)cc1Cl (centres undefined), which inhibition is on record?
Answer: The inhibition was -6.39%.

Question: Which inhibition does the source give for O=C(CSc1ccc(-c2cccs2)nn1)Nc1ccccc1F here?
Answer: Its inhibition is 2.17%.

Question: Which inhibition does the source give for CC(=O)Nc1ccc(S(=O)(=O)N(CCc2ccccc2)CC(=O)N/N=C/c2ccc(C(=O)O)cc2)cc1 here?
Answer: The inhibition was 5.13%.

Question: For CC(Oc1ccc(Cl)cc1)c1ccnn1S(C)(=O)=O (centres undefined), which inhibition is on record?
Answer: The inhibition was -7.83%.

Question: For COc1cc2c(cc1OC)C(Nc1ccc(S(N)(=O)=O)cc1)=NC(C)(C)C2, which inhibition is on record?
Answer: Its inhibition is -5.13%.

Question: How did the inhibition turn out when O=C(c1ccccc1)c1ccc(OCC(O)CN2CCCC2)cc1 (centres undefined) was run?
Answer: The inhibition was 13.5%.

Question: With CCC(=O)Nc1ccc(C(=O)N2CCN(C(=O)c3ccco3)CC2)cc1 as the compound, how does the inhibition read?
Answer: The inhibition was 2.96%.

Question: For O=C(Cc1ccc([N+](=O)[O-])cc1)N/N=C/c1ccco1, which inhibition is on record?
Answer: Its inhibition is -4.83%.

Question: With O=[N+]([O-])c1cc(S(=O)(=O)N2CCCC2)ccc1NN=C1CCCC1 as the compound, how does the inhibition read?
Answer: The inhibition was 2.42%.

Question: For COC(=O)c1ccc(OCC(O)CN(CCO)CC(O)Cn2ccc3ccccc32)cc1 (centres undefined), which inhibition is on record?
Answer: Its inhibition is 3.96%.

Question: Which inhibition does the source give for COc1ccc(S(=O)(=O)Nc2cccnc2)c(Cl)c1Cl here?
Answer: The inhibition was -2.39%.

Question: Which inhibition does the source give for COC(=O)[C@@H]1CC[C@H](C)[C@@H](c2ccc(C)cc2)N1C(=O)c1ccc(/C=N/O[C@H](C)c2cn([C@@H]3COC[C@H]3O)nn2)cc1 here?
Answer: Its inhibition is -8.4%.

Question: Which inhibition does the source give for CN1C(=O)/C(=C\c2ccc(-c3ccccc3)o2)SC1=S here?
Answer: The inhibition was -6.62%.

Question: CCCOC(=O)c1ccc(N2C(=O)c3ccccc3C2=O)cc1 was tested. Which inhibition did it give?
Answer: Its inhibition is 1.49%.

Question: With COc1ccccc1C(=O)NN1C(=O)C2C3C=CC(O3)C2C1=O (centres undefined) as the compound, how does the inhibition read?
Answer: Its inhibition is 52.7% (active).

Question: With C/C(CC(=O)Nc1cccc(C(F)(F)F)c1)=N\NC(=O)C(=O)NCC(C)C as the compound, how does the inhibition read?
Answer: The inhibition was 3.3%.

Question: With O=C(NC1(C(F)(F)F)NC(=O)N(C2CCCCC2)C1=O)c1ccco1 (centres undefined) as the compound, how does the inhibition read?
Answer: The inhibition was -4.49%.

Question: O=C1/C(=C/c2cccs2)CCC1C1CCCC1 (centres undefined) was tested. Which inhibition did it give?
Answer: The inhibition was -1.44%.

Question: Which inhibition does the source give for Cc1ccc(-c2c(C)n([O-])c3c([n+]2=O)CCC3)cc1 here?
Answer: Its inhibition is -5.77%.

Question: With Cc1ccc(NC(=O)C2CCCN(S(=O)(=O)c3c(C)noc3C)C2)c(C)c1 (centres undefined) as the compound, how does the inhibition read?
Answer: The inhibition was 72.5% (active).

Question: With COc1ccc(/C=N/n2c(C)cc(C)cc2=O)cc1 as the compound, how does the inhibition read?
Answer: The inhibition was -7.11%.

Question: Which inhibition does the source give for O=C(CCc1ccccc1)NNC(=O)c1ccc(Br)cc1 here?
Answer: Its inhibition is 4.58%.

Question: For CC1(C)C(C=C(Cl)Cl)C1C(=O)N(Cc1ccc(Cl)cc1)C1CCS(=O)(=O)C1 (centres undefined), which inhibition is on record?
Answer: Its inhibition is 0.63%.

Question: Which inhibition does the source give for Cc1nc2cc(NC(=O)NC3CC3)ccc2n1C here?
Answer: The inhibition was -0.99%.

Question: How did the inhibition turn out when CCC(C)NCC(=O)Nc1ccc([N+](=O)[O-])cc1C(=O)Nc1ccccc1F (centres undefined) was run?
Answer: Its inhibition is -10.9%.

Question: For O=C(NCCCN1CCOCC1)c1ccc(N2CCCC2)c([N+](=O)[O-])c1, which inhibition is on record?
Answer: Its inhibition is -1.03%.

Question: For Cc1cc(C(=O)NNC(=S)NC(C)c2ccccc2)cs1 (centres undefined), which inhibition is on record?
Answer: The inhibition was 5.7%.

Question: CCCC1(C(=O)OC)NC(c2ccco2)C2C(=O)N(C)C(=O)C21 (centres undefined) was tested. Which inhibition did it give?
Answer: Its inhibition is -3.52%.

Question: CCOC(=O)c1c(NC(=O)C2CCN(S(=O)(=O)c3ccc(Cl)cc3)CC2)sc2c1CCCC2 was tested. Which inhibition did it give?
Answer: Its inhibition is 8.85%.

Question: With CCC1CO/C(=C(\C(=C(Cl)Cl)N2CCOCC2)[N+](=O)[O-])N1 (centres undefined) as the compound, how does the inhibition read?
Answer: Its inhibition is -0.65%.

Question: Which inhibition does the source give for CN(CCc1cn[nH]c1)C(=O)CC1C(=O)NCCN1Cc1cccc(Oc2ccccc2)c1 (centres undefined) here?
Answer: Its inhibition is -3.31%.
